Data from PubChem BioAssay AID488815 (Broad Institute, 2010).
Measured potencies and affinities stand elsewhere. Records with an inconclusive call do not appear. Calls of active or inactive are those of the source. No rule for the calls is given here.

Molecular target: CAAX prenyl protease 1 (Saccharomyces cerevisiae (strain ATCC 204508 / S288c)) (UniProt P47154)
Experiment: yeast CAAX protease Ste24 inhibition – biochemical, S. cerevisiae, plate reader, cherry-pick, dose response (AID 488815)

Chain of CAAX prenyl protease 1 (Saccharomyces cerevisiae (strain ATCC 204508 / S288c)) (P47154 whole entry, looked up): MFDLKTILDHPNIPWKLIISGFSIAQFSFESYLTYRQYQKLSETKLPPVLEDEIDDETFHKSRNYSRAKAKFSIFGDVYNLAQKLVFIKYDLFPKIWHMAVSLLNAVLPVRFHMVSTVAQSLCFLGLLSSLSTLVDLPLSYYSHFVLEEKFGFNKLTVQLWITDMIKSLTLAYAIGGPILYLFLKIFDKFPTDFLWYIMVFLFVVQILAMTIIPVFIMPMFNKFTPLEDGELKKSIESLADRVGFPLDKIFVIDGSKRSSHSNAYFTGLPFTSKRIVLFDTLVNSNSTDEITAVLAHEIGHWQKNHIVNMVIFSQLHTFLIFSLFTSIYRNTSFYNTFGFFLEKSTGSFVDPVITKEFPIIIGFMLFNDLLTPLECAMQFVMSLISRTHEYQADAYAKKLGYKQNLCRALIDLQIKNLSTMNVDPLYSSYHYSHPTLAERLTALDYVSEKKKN

| SMILES | outcome |
| --- | --- |
| COc1ccc2[nH]c(C(=O)NCCCn3ccnc3)cc2c1 | inactive |
| O=C(Nc1ccc(N2CCOCC2)c(Cl)c1)c1cc2ccccc2o1 | inactive |
| Cc1cc(-c2ccccc2)n2nc(C)c(C#N)c2n1 | inactive |
| Cc1cccc(-c2nnc(SCc3ccc(C#N)cc3)n2Cc2ccco2)c1 | inactive |
| O=C(CN1CCC(NC(=O)c2ccc(Br)cc2)CC1)NCc1cccs1 | inactive |
| CS(=O)(=O)Nc1ccccc1C(=O)NC1CC2CCC1C2 (stereo not drawn) | inactive |
| Cc1ccc(NS(=O)(=O)c2ccc(NC(=O)N3CCCCC3)cc2)cc1 | inactive |
| CCn1c(C)nc2c(=O)oc3ccccc3c21 | inactive |
| CCOc1ccc(OCC)c(NC(=O)c2nnn(CC(=O)Nc3cc(C)cc(C)c3)c2N)c1 | inactive |
| Cc1ccc(/C=N/NC(=O)c2nnn(-c3nonc3N)c2C(C)C)o1 | inactive |
| Cc1cccc(NS(=O)(=O)c2ccc(C)c(C(=O)OCC(=O)Nc3cc(C)on3)c2)c1 | inactive |
| COc1ccc(C)cc1NC(=O)CN1C(=O)COc2ccc(S(=O)(=O)N3CCOCC3)cc21 | inactive |
| COC(C/C=C/[C@H](O)[C@@H](C)OCc1ccccc1)OC | inactive |
| COc1ccccc1CC(=O)Nc1ccc2c(C)cc(=O)oc2c1 | inactive |
| O=C(O)CCc1nc2cc(C(F)(F)F)ccc2n(Cc2ccccc2)c1=O | inactive |
| COc1cc2ccccc2cc1C(=O)N(CCN(C)C)c1nc2ccc(C)cc2s1 | inactive |
| COc1ccc(CN2CCN(C(c3ccc(F)cc3)c3ccc(F)cc3)CC2)c(OC)c1OC | inactive |

| SMILES | outcome |
| --- | --- |
| CCOC(=O)c1ccc(NC(=O)N2CCN(Cc3ccccc3)CC2)cc1 | inactive |
| CC(C)N1CCN(S(=O)(=O)c2ccc3ccccc3c2)CC1 | inactive |
| NC(=NCCCCCCN=C(N)/N=C(\N)Nc1ccc(Cl)cc1)/N=C(\N)Nc1ccc(Cl)cc1 | inactive |
| CC(Cc1cccs1)NC(=O)Nc1ccc([N+](=O)[O-])cc1 (stereo not drawn) | inactive |
| COc1ccccc1/C=C/C=N/NC(=O)CN1CCN(S(=O)(=O)c2ccc(C)cc2)CC1 | inactive |
| CC(C)(C)OC(=O)N1CCC(c2cc(=O)n3[nH]cc(C(=O)Nc4ccc(F)c(Cl)c4)c3n2)CC1 | inactive |
| CCCCNC(=S)N=Nc1c(O)n(Cc2ccccc2)c2ccccc12 | inactive |
| NC(=O)c1nsc(C(=O)N(c2ccccc2F)C(C(=O)NCc2ccccc2)c2ccc(O)cc2)c1N (stereo not drawn) | inactive |
| CC1CCN(C(=O)C2CCN(S(=O)(=O)c3ccc(-n4cnnn4)cc3)CC2)CC1 | inactive |
| CCN1CCN(c2ccc(NC(=O)c3cccc(OCc4ccccc4)c3)cc2)CC1 | inactive |
| COc1cccc(C2CC(c3ccc(Br)cc3)=NN2C(=O)c2ccncc2)c1OC (stereo not drawn) | inactive |
| O=c1c(-c2ccccc2)c(O)c2ccccc2n1-c1ccccc1 | inactive |
| Cc1ccc(C(=O)c2c3ccccc3[n+]([O-])n2CCO)cc1 | inactive |
| COc1ccccc1NC(=O)CN(c1ccc(C23CC4CC(CC(C4)C2)C3)cc1)S(C)(=O)=O | inactive |
| CCN(CC)c1ccc(C(=O)c2ccccc2C(=O)O)c(O)c1 | inactive |
| O=C(O)CCC(=O)c1ccc(-c2ccccc2)cc1 | inactive |
